# Test results as given in PubChem BioAssay (NCATS).
# Where “and” joins values, the source holds several entries; their conditions need not be identical. Identical values can stand only once. Records with an inconclusive call do not appear. Calls of active or inactive are those of the source. Calls come from the whole dose curve; as a rule, active = well fitted cell-killing curve with a large enough effect; inconclusive = small, poorly fitted or top-dose-only effect, or effect the other way; inactive = no such curve, though single readings can be large or run the other way.
# Test: Viability qHTS for spleen associated tyrosine kinase inhibitor (SYKi) drug resistant MV4-11 cells (AID 1963824); note: nearly all actives have a fitted effect of over 35% in size
# Conditions: SYKi-resistant MV4-11 viability, CellTiter-Glo, 72 h; series mostly up to 45 µM; viability, % of control: at the top concentration
# Procedure, shortened: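 SYK inhibitor-resistant MV4-11 AML cells, 500 per well, added to predispensed compounds and incubated 72 hr at 37 C, 5% CO2. Viability measured by CellTiter-Glo luminescence after 10 min at room temperature.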
# Potency is the fitted concentration of half-maximal effect.
Structure (SMILES),Potency,"viability, % of control"
CCOC(=O)COc1ccc2c(c1)C[C@@H](NC[C@H](O)c1cccc(Cl)c1)CC2,8.2 µM (active),–
CC(=O)c1cc2c(cc1O)OC(C)(C)C=C2,–,69% (inactive)
O=C(O)Cc1cn(C2OCC(O)C(O)C2O[C@@H]2O[C@H](CO)[C@@H](O)[C@H](O)[C@H]2O)c2ccccc12 (stereo partly drawn),–,77.7% [at 17.3 µM] (inactive)
O=C(C(c1ccccc1)c1ccccc1)N1CCN(CC(O)COc2cccc3ncccc23)CC1 (stereo not drawn),10.3 µM (active) and 11.8 µM (active),–
CC1CCC2(C(=O)O)CCC3(C)C(=CCC4C5(C)CCC(OC(=O)/C=C/c6ccccc6)C(C)(C)C5CCC43C)C2C1C (stereo not drawn),–,4.22% [at 17.3 µM] (inactive)
CC1OC(OC2C(O)C(C(=O)O)OC(OC3CCC4(C)C(CCC5(C)C4C=CC4=C6CC(C)(C)CC(O)C6(C)CCC45C)C3(C)C)C2OC2OCC(O)C(O)C2O)C(O)C(O)C1O (stereo not drawn),–,97.4% [at 9.25 µM] (inactive)
Cc1cc(-c2cc(O)ccc2Cl)cc2nnc(Nc3ccc(OCCN4CCCC4)cc3)nc12,1.84 µM (active),–
O=c1c2cccnc2n(-c2cccc([N+](=O)[O-])c2)c(=O)n1Cc1ccncc1,–,80% (inactive)
Cc1nc(CN(C)c2ncnc3ccc(-c4ccc5c(c4)OCO5)cc23)cs1,5.8 µM (active),–
CC(=O)O[C@H]1[C@H](C)[C@@H](O)[C@H]2[C@@H]1C=C(C(=O)O)[C@H]1C[C@@H]3[C@H]([C@H]21)[C@H]1C(=O)O[C@@H]2CC[C@@]3(C)O[C@]1(O)[C@@H]2C,–,110% [at 17.3 µM] (inactive)
CC1(O)CCC2C(C(=O)O)=COC(OC3OC(CO)C(O)C(O)C3OC(=O)/C=C/c3ccc(O)cc3)C21 (stereo not drawn),–,98.8% [at 17.3 µM] (inactive)
C[C@@H]1C(=O)O[C@H]2C[C@]34[C@H]5C[C@@H](C(C)(C)C)[C@]36[C@@H](OC(=O)[C@H]6O)O[C@]4(C(=O)O5)[C@]21O,–,96.1% [at 17.3 µM] (inactive)
C=CC(=O)N1CCCC(n2nc(-c3ccc(Oc4ccccc4)cc3)c3c(N)ncnc32)C1 (stereo not drawn),1.16 µM (active),–
CC(C#N)C(C)O[C@@H]1O[C@H](CO)[C@@H](O)[C@H](O)[C@H]1O (stereo partly drawn),–,97.1% (inactive)
CC(=O)C=C=C1C(C)(C)CC(O)CC1(C)O[C@@H]1O[C@H](CO[C@H]2OC[C@](O)(CO)[C@H]2O)[C@@H](O)[C@H](O)[C@H]1O (stereo partly drawn),–,45.9% [at 17.3 µM] (inactive)
CC1=CC(=O)CC(C)(C)C1/C=C/C(C)O[C@@H]1O[C@H](CO)[C@@H](O)[C@H](O)[C@H]1O[C@@H]1OC[C@](O)(CO)[C@H]1O (stereo partly drawn),–,69.3% [at 17.3 µM] (inactive)
N#CC(=C(/N)Sc1ccccc1N)/C(C#N)=C(/N)Sc1ccccc1N,7.31 µM (active),–
CC1OC(O[C@@H]2[C@H](O)[C@@H](OC3OC(CO)C(O)C(O)C3O)[C@H](OC(=O)[C@]34CCC(C)(C)C[C@H]3C3=CCC5[C@@]6(C)CC[C@H](O[C@@H]7O[C@H](C(=O)O)[C@@H](O)[C@H](O[C@@H]8OC[C@@H](O)[C@H](O)[C@H]8O)[C@H]7O[C@@H]7O[C@H](CO)[C@H](O)[C@H](O)[C@H]7O)[C@@](C)(C=O)C6CC[C@@]5(C)[C@]3(C)C[C@H]4O)O[C@@H]2C)C(O)C(O)C1OC1OCC(O)C(O)C1O (stereo partly drawn),–,89.9% [at 4.97 µM] (inactive)
C[C@@H]1O[C@@H](O[C@H]2[C@H](O)[C@@H](C(=O)O)O[C@@H](O[C@H]3CC[C@@]4(C)C(CC[C@]5(C)C4CC=C4C6CC(C)(C)CC[C@]6(C(=O)O)CC[C@]45C)C3(C)C)[C@@H]2O[C@@H]2O[C@H](CO)[C@@H](O)[C@H](O)[C@H]2O)[C@H](O)[C@H](O)[C@H]1O (stereo partly drawn),–,81.7% [at 9.25 µM] (inactive)
C=C[C@@](C)(O)CC/C=C(\C)C(=O)O[C@@H]1[C@@H]2O[C@]2(C)[C@H]2[C@H](O[C@@H]3O[C@H](CO)[C@@H](O)[C@H](O)[C@H]3O)OC=C[C@@]12O,–,109% [at 17.3 µM] (inactive)
C/C(=N\N=C(N)N)c1cc(NC(=O)CCCCCCCCC(=O)Nc2cc(/C(C)=N/N=C(N)N)cc(/C(C)=N/N=C(N)N)c2)cc(/C(C)=N/N=C(N)N)c1,9.2 µM (active),–
CC1OC(OC2C(CO)OC(OCC3OC(OC(=O)C45CCC(C)(C)CC4C4=CCC6C7(C)CCC(OC8OC(C(=O)O)C(O)C(OC9OC(CO)C(O)C(O)C9O)C8O)C(C)(C)C7CCC6(C)C4(C)CC5)C(O)C(O)C3O)C(O)C2O)C(O)C(O)C1O (stereo not drawn),–,105% [at 9.25 µM] (inactive)
COc1cc(CCc2ccccc2)c(C(=O)O)c2c1CC(C(C)(C)O)O2 (stereo not drawn),2.27 µM (active),–
